Experimental data reported in PubChem BioAssay (NCI).
Compounds without any hit were thinned out: in the full panel of roughly 83,000, 20% have a hit.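 Cell lines were cultured in 96-well plates, exposed to a single compound concentration, and assessed for percent growth 48 hours later.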 Values without a mark were called inactive. Calls of active or inactive are those of the source. How the source made its calls: active means growth percent below 10; inactive means the rest.

Experiments:
Assay in all cases: NCI-60 one-dose screen, 48 h (100 = growth as untreated, 0 = no growth, -100 = all killed)
Conditions in all cases: 10 µM unless noted
HT29 colon = system: HT29 colon
SNB-75 CNS = system: SNB-75 CNS
SNB-19 CNS = system: SNB-19 CNS
U251 CNS = system: U251 CNS
PC-3 prostate = system: PC-3 prostate
SK-MEL-5 melanoma = system: SK-MEL-5 melanoma
UACC-62 melanoma = system: UACC-62 melanoma
LOX IMVI melanoma = system: LOX IMVI melanoma
SK-MEL-28 melanoma = system: SK-MEL-28 melanoma
SK-MEL-2 melanoma = system: SK-MEL-2 melanoma
SN12C renal = system: SN12C renal
UO-31 renal = system: UO-31 renal
TK-10 renal = system: TK-10 renal
ACHN renal = system: ACHN renal
CAKI-1 renal = system: CAKI-1 renal
A498 renal = system: A498 renal
CCRF-CEM leukemia = system: CCRF-CEM leukemia
MOLT-4 leukemia = system: MOLT-4 leukemia
SR leukemia = system: SR leukemia
EKVX NSCLC = system: EKVX NSCLC

Row | Compound | growth (HT29 colon) | growth (SNB-75 CNS) | growth (SNB-19 CNS) | growth (U251 CNS) | growth (PC-3 prostate) | growth (SK-MEL-5 melanoma) | growth (UACC-62 melanoma) | growth (LOX IMVI melanoma) | growth (SK-MEL-28 melanoma) | growth (SK-MEL-2 melanoma) | growth (SN12C renal) | growth (UO-31 renal) | growth (TK-10 renal) | growth (ACHN renal) | growth (CAKI-1 renal) | growth (A498 renal) | growth (CCRF-CEM leukemia) | growth (MOLT-4 leukemia) | growth (SR leukemia) | growth (EKVX NSCLC)
1 | CCOc1ccc([C@H]2C(C(=O)c3ccc(Cl)cc3)C3(N[C@@H]2c2ccccc2)C(=O)Nc2ccc(Br)cc23)cc1 (stereo partly specified) | -27.1% (active) | 26.9% | 47.6% | 13.5% | 13.8% | 47.8% | 51.4% | -36.2% (active) | 75.2% | 56.6% | 6.51% (active) | 32.7% | 53.4% | 10.7% | 31.8% | 46.7% | 34.9% | 2.38% (active) | -24% (active) | 
2 | O=c1/c(=C\c2ccc(-c3ccccc3)o2)sc2nc(-c3ccccc3)nn12 | 102% | 99.8% | 93.3% | 98.8% | 95.7% | 101% | 98.7% | 95.9% | 109% | 114% | 97.3% | 89% |  | 102% | 96.4% | 84.3% | 101% | 108% | 102% | 99.9%
3 | CN(C)c1ccc(-c2c(NC(C)(C)C)nc3c(OCCc4ccccc4)cccn23)cc1 | 10.2% | 48.4% | 19.3% | 13.6% | 0.316% (active) | -69.4% (active) | 35.1% | 11.5% | 35.1% |  | 12.5% | 4.11% (active) | 52.1% | 17.7% | 11.7% | 24.5% | 5.5% (active) | 1.16% (active) | -0.837% (active) | 8.16% (active)
4 | COc1ccc(COc2ccc(/C=C3/C(=O)Nc4cc(Cl)ccc43)cc2)cc1 | 107% | 83.8% | 100% | 96.8% | 86.1% | 96.7% | 88.6% | 94.8% | 98.7% | 114% | 94.1% | 79.4% |  | 95.7% | 88.3% | 83.7% | 6.11% (active) | 108% | 109% | 95.8%
5 | CCCC(=O)NC(c1cccc(N(C)C)c1)c1cc(C)c2cccnc2c1O (stereo unspecified) | 91.6% | 76.8% | 69.3% | 55.5% | 50.1% | 62.7% | 46.1% |  | 77.1% | 89.9% | 78.2% | 31.9% | 84.9% | 38.2% | 48.3% |  | 24.1% | 22.9% | 21.7% | 73.8%
6 | COc1ccc(-n2c(SCC(=O)Nc3ccc(-c4nc5ccccc5[nH]4)cc3)nc3ccccc3c2=O)cc1 | -5.71% (active) | 62.8% | 20.9% | -83.4% (active) | 6.41% (active) | -7.57% (active) | -18.3% (active) |  | -64% (active) | 97.7% | 62.3% | 73.5% | 107% |  | 36.8% |  | 25.7% | 25.7% | -4.97% (active) | 53.1%
7 | Nc1nc(N)c2c(n1)NC(c1ccc(F)cc1)CC(c1ccc(Nc3nc(NCCO)nc(Nc4ccc(Cl)cc4)n3)cc1)=N2 (stereo unspecified) | -52.1% (active) | 44.3% | 8.01% (active) | -76.6% (active) | 22.7% | -81% (active) | 49.8% |  | -82.9% (active) | 26.3% | 59.9% | 34.8% | 111% |  | 40.9% |  | -13.8% (active) | -17.5% (active) | -17.9% (active) | 42.5%
8 | NS(=O)(=O)c1ccc(Nc2nc(SCC(=O)c3ccc(Cl)cc3)nc3ccccc23)cc1 | 105% | 75.3% | 97.8% | 95.2% | 89.9% | 95.3% | 79.4% | 99.5% | 100% |  | 88.1% | 82.3% | 153% | 89% | 74.5% | 74.8% | 92.4% | 91.3% | 79.6% | 
